Only some compounds are listed: those with a hit (about 0.83% of all), similar ones and a draw of the others.
SRC1 inh: inhibitors of human steroid receptor coactivator 1 (SRC1) | inhibition, % at 3.6 µM | 0.12% of 360,000 active | HEK293 GAL4-SRC1 luciferase reporter, luminescence | Q15788;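 active = inhibition above the campaign mean plus 3 SD, with each screening campaign given its own cutoff, cut at about 60% in these data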
LRH-1 inv ag: suppresses constitutive activity of human LRH-1; 0.13% of 360,000 active; AID 602396; inhibition, % at 3.6 µM; O00482; HEK293T StAR-luciferase reporter, LRH-1 transfected, 24 h;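 active = inhibition above the mean inhibition of all tested compounds plus 3 SD, cut at about 73% in these data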
Target sequence (O00482 whole entry, looked up): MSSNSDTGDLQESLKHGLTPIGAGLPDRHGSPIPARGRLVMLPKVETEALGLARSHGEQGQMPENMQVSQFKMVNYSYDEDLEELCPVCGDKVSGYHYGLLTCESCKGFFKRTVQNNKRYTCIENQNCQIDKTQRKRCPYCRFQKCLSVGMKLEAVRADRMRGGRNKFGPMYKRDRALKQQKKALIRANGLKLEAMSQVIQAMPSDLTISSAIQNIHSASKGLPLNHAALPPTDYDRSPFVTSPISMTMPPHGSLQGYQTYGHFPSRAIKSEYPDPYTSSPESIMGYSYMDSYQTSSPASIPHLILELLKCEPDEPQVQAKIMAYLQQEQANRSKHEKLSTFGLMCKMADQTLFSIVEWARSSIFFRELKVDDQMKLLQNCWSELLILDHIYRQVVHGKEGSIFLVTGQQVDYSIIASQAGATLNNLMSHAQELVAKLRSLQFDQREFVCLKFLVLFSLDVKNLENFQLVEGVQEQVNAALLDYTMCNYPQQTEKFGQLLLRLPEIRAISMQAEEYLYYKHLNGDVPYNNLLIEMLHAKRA
SRC2 inh: human SRC2 (NCOA2) inhibition; HEK293 GAL4-SRC2 luciferase reporter, luminescence; inhibition, % at 9 µM; 0.17% of 370,000 active; AID 651957;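 active = inhibition above the mean inhibition of all tested compounds plus 3 SD, set per campaign, cut at about 52% in these data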
Gli-Sufu antag: antagonists of Gli-Sufu signaling. Sufu-KO-LIGHT fibroblasts, Gli luciferase reporter luminescence. inhibition, % at 5 µM. 0.74% of 340,000 active. AID 588413;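 active = inhibition above about 55%, limit read from the data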
NCOA3 inh: inhibitors of human steroid receptor coactivator 3 (SRC3); HEK293 GAL4-SRC3 luciferase reporter, luminescence; Q9Y6Q9; 0.17% of 360,000 active; AID 588352; inhibition, % at 3.6 µM;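 active = inhibition above a per-campaign cutoff, the mean of all compounds plus 3 SD, cut at about 60% in these data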;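 also: higher means less SRC3-driven luciferase light from the GAL4 reporter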
Gli antag conf: Gli-SUFU antagonism confirmation, single concentration; AID 602428; shares compounds with Gli-Sufu antag; Sufu-KO-LIGHT cells, Gli luciferase reporter, luminescence; inhibition, % at 5 µM; 40% of 2,500 active;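 active = mean inhibition at 5 µM reaching about 45%, limit read from the data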
Gli cytotox: cytotoxic in Gli-SUFU antagonist counter-screen. shares compounds with Gli-Sufu antag. Sufu-KO-LIGHT cells cytotoxicity, ATP luminescence. cytotoxicity, % at 5 µM. 32% of 2,500 active. AID 651994;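 active = mean cytotoxicity at 5 µM above about 25%, limit read from the data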;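 also: cells exposed to compound overnight for roughly 16 to 18 hours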
Wnt3a cs: inhibits Wnt3a reporter, counter-screen for Gli-SUFU antagonists. shares compounds with Gli-Sufu antag. Wnt-LIGHT cells, Wnt3a-driven luciferase reporter, luminescence. inhibition, % at 6.25 µM. 20% of 2,500 active. AID 651995;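 active = mean inhibition above about 25%, limit read from the data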
A number is an active result.

`O=C(COC(=O)c1ccc[nH]c1=O)Nc1ccc(S(=O)(=O)N2CCCC2)cc1` gave SRC1 inh inactive, LRH-1 inv ag inactive, SRC2 inh inactive, Gli-Sufu antag inactive and NCOA3 inh inactive.
For CCOC(=O)[C@]12CCCCC/C=C\1N(CCc1ccc(Cl)cc1)C(=O)[C@H]2CC(=O)N1CCN(C(=O)c2ccco2)CC1 the results were SRC2 inh inactive.
For CCCCN1C(=O)N2Cc3ccccc3C2CS1(=O)=O (stereo not drawn) the results were SRC2 inh inactive.
Cc1ccc2nc(-c3ccc(NC(=O)CSc4nnc(-c5cccc(Cl)c5)n4Cc4ccco4)cc3)sc2c1 was read as SRC2 inh inactive.
For O=C(Cn1ncc2ccccc21)N1CCN(c2cccc(C(F)(F)F)c2)CC1 the results were SRC1 inh inactive, LRH-1 inv ag inactive, SRC2 inh inactive, Gli-Sufu antag 56, NCOA3 inh inactive, Gli antag conf inactive, Gli cytotox inactive and Wnt3a cs inactive.
Screening Cc1cc(NC(=O)C2=C(O)c3ccccc3S(=O)(=O)N2C)no1 returned SRC1 inh inactive, LRH-1 inv ag inactive, SRC2 inh inactive, Gli-Sufu antag 62, NCOA3 inh inactive, Gli antag conf inactive, Gli cytotox 28 and Wnt3a cs inactive.
`CNC(=S)/N=C/NOCc1ccc(Cl)cc1Cl` gave SRC1 inh inactive, LRH-1 inv ag inactive, SRC2 inh inactive, Gli-Sufu antag inactive, NCOA3 inh inactive, Gli antag conf inactive, Gli cytotox inactive and Wnt3a cs inactive.
`COc1ccc2c(c1)c(C(C)=O)c(C)n2-c1ccccc1` gave SRC1 inh inactive, LRH-1 inv ag inactive, SRC2 inh inactive, Gli-Sufu antag inactive and NCOA3 inh inactive.
`C/C(=N\NC(=O)c1nnn(-c2nonc2N)c1C(C)C)c1ccc2ccccc2c1` gave SRC1 inh inactive, LRH-1 inv ag inactive, SRC2 inh inactive, Gli-Sufu antag 60, NCOA3 inh inactive, Gli antag conf inactive, Gli cytotox 28 and Wnt3a cs inactive.
Screening COC(=O)[C@]12C[C@H](CC(=O)N3CCN(C(=O)C4CC4)CC3)C(=O)N(Cc3cccc4ccccc34)C1=C[C@H](C1CCCC1)O[C@@H]2C returned SRC2 inh inactive.
`Cc1cc(C)nc(/N=C(\N)Nc2ccc(CC(=O)OC(C)C)cc2)n1` gave SRC1 inh inactive, LRH-1 inv ag inactive, SRC2 inh inactive, Gli-Sufu antag 65, NCOA3 inh inactive, Gli antag conf 48, Gli cytotox 38 and Wnt3a cs inactive.
`Cc1nc2ccccc2c2c1CC(C(C)(Cl)Br)O2` (stereo not drawn) gave SRC1 inh inactive, LRH-1 inv ag inactive, SRC2 inh inactive, Gli-Sufu antag 55, NCOA3 inh inactive, Gli antag conf 58, Gli cytotox inactive and Wnt3a cs inactive.
For COC(=O)c1ccc(/C=N/Nc2nc(C)c(C)s2)cc1 the results were SRC1 inh inactive, LRH-1 inv ag inactive, SRC2 inh inactive, Gli-Sufu antag inactive and NCOA3 inh inactive.
Screening COc1ccc(-c2nc(-c3ccccn3)ncc2S(C)(=O)=O)cc1 returned SRC1 inh inactive, LRH-1 inv ag inactive, SRC2 inh inactive, Gli-Sufu antag inactive and NCOA3 inh inactive.
For O=C(O)CN1C(=O)/C(=C2\C(=O)N(Cc3ccccc3Cl)c3ccccc32)SC1=S the results were SRC1 inh inactive, LRH-1 inv ag inactive, SRC2 inh inactive, Gli-Sufu antag 57, NCOA3 inh inactive, Gli antag conf inactive, Gli cytotox inactive and Wnt3a cs inactive.
`COc1ccc(C=Nn2c(-c3ccccc3F)n[nH]c2=S)cc1OCc1ccccc1` gave SRC2 inh inactive.
